Experimental data: PubChem BioAssay AID1159580 (chemical genetic matrix, 2015)
Values joined by “and” are separate entries in the source; they are usually repeats but may differ in a detail not shown here. Equal values may be shown once. Hit rate of the full screen: of about 5,500 compounds, about 2,000 (36%) were called active. Not shown: some 18% with an inconclusive outcome. No stated cut-off is given here; in the data, active means normalized growth mostly below about 0.91 (no sharp cut-off); inconclusive means no clear call, values can overlap the other calls; inactive means mostly above about 0.92. The list shows a part of the results.

Test: chemical genetic growth profiling, strain panel (AID 1159580);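 further: tested at 20 µM; growth read once vehicle control cultures reached saturation at 30 °C; 1 = growth at the plate median or of vehicle wells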
Details: S. cerevisiae deletion strains, growth OD

With `COc1cc(OC)c2c(=O)c(O)c(-c3ccc(OC)c(OC)c3)oc2c1` the normalized growth (locus YAL021C, strain ccr4, stronger effect = lower value) was 0.741 (active), the normalized growth (locus YAL026C, strain drs2, stronger effect = lower value) was 0.852 (active) and the normalized growth (locus YAL030W, strain snc1, stronger effect = lower value) was 0.904 (active). The normalized growth (locus YBL061C, strain skt5, stronger effect = lower value) was 0.901 (active), the normalized growth (locus YBR009C, strain hhf1, stronger effect = lower value) was 0.903 (active) and the normalized growth (locus YBR021W, strain FUR4, stronger effect = lower value) was 0.922 (inactive). For the same compound, the normalized growth (locus YBR023C, strain chs3, stronger effect = lower value) was 0.827 (active), the normalized growth (locus YBR171W, strain sec66, stronger effect = lower value) was 0.942 (inactive) and the normalized growth (locus YBR229C, strain ROT2, stronger effect = lower value) was 0.648 (active). The normalized growth (locus YBR231C, strain swc5, stronger effect = lower value) was 0.77 (active), the normalized growth (locus YBR279W, strain paf1, stronger effect = lower value) was 0.913 (active) and the normalized growth (locus YCL011C, strain gbp2, stronger effect = lower value) was 0.916 (inactive). For the same compound, the normalized growth (locus YCL016C, strain dcc1, stronger effect = lower value) was 0.934 (inactive), the normalized growth (locus YCL029C, strain bik1, stronger effect = lower value) was 0.768 (active) and the normalized growth (locus YCL069W, strain vba3, stronger effect = lower value) was 0.973 (inactive). The normalized growth (locus YCR088W, strain abp1, stronger effect = lower value) was 0.958 (inactive), the normalized growth (locus YDL005C, strain med2, stronger effect = lower value) was 0.982 (inactive) and the normalized growth (locus YDL035C, strain GPR1, stronger effect = lower value) was 0.31 (active). The normalized growth (locus YDL040C, strain nat1, stronger effect = lower value) was 0.978 (inactive), the normalized growth (locus YDL074C, strain BRE1, stronger effect = lower value) was 0.402 (active) and the normalized growth (locus YDL101C, strain DUN1, stronger effect = lower value) was 0.396 (active). The normalized growth (locus YDL134C, strain PPH21, stronger effect = lower value) was 0.369 (active), the normalized growth (locus YDL185W, strain tfp1, stronger effect = lower value) was 0.94 (inactive) and the normalized growth (locus YDL192W, strain arf1, stronger effect = lower value) was 0.719 (active). The normalized growth (locus YDR001C, strain nth1, stronger effect = lower value) was 0.964 (inactive), the normalized growth (locus YDR069C, strain doa4, stronger effect = lower value) was 0.496 (active) and the normalized growth (locus YDR101C, strain arx1, stronger effect = lower value) was 0.811 (active). For the same compound, the normalized growth (locus YDR137W, strain rgp1, stronger effect = lower value) was 0.904 (inactive), the normalized growth (locus YDR159W, strain sac3, stronger effect = lower value) was 0.992 (inactive) and the normalized growth (locus YDR162C, strain NBP2, stronger effect = lower value) was 0.132 (active). The normalized growth (locus YDR195W, strain ref2) was 0.984 (inactive), the normalized growth (locus YDR297W, strain sur2, stronger effect = lower value) was 0.841 (active) and the normalized growth (locus YDR318W, strain mcm21, stronger effect = lower value) was 0.788 (active). For the same compound, the normalized growth (locus YDR334W, strain swr1, stronger effect = lower value) was 0.856 (active), the normalized growth (locus YDR335W, strain msn5, stronger effect = lower value) was 0.878 (active) and the normalized growth (locus YDR388W, stronger effect = lower value) was 0.844 (active). For the same compound, the normalized growth (locus YDR392W, strain spt3, stronger effect = lower value) was 0.943 (inactive), the normalized growth (locus YDR502C, strain sam2, stronger effect = lower value) was 0.667 (active) and the normalized growth (locus YEL003W, strain gim4, stronger effect = lower value) was 0.876 (active). For the same compound, the normalized growth (locus YEL037C, strain rad23, stronger effect = lower value) was 0.926 (inactive), the normalized growth (locus YEL061C, strain CIN8 (second series), stronger effect = lower value) was 0.98 (inactive) and the normalized growth (locus YER015W, strain faa2, stronger effect = lower value) was 0.82 (active). For the same compound, the normalized growth (locus YER016W, strain bim1, stronger effect = lower value) was 0.942 (inactive), the normalized growth (locus YER110C, stronger effect = lower value) was 1.02 (inactive) and the normalized growth (locus YER111C, strain swi4, stronger effect = lower value) was 0.835 (active). The normalized growth (locus YER155C, strain BEM2 (second series), stronger effect = lower value) was 0.936 (inactive), the normalized growth (locus YER155C, strain BEM2, stronger effect = lower value) was 0.664 (active) and the normalized growth (locus YER167W, strain BCK2, stronger effect = lower value) was 0.631 (active). The normalized growth (locus YFR010W, strain ubp6, stronger effect = lower value) was 0.852 (active), the normalized growth (locus YGL078C, strain dbp3, stronger effect = lower value) was 0.978 (inactive) and the normalized growth (locus YGL167C, strain pmr1, stronger effect = lower value) was 0.938 (inactive). The normalized growth (locus YGL173C, strain kem1, stronger effect = lower value) was 0.78 (active), the normalized growth (locus YGL227W, strain vid30, stronger effect = lower value) was 0.986 (inactive) and the normalized growth (locus YGL240W, strain doc1, stronger effect = lower value) was 0.993 (inactive). The normalized growth (locus YGL248W, strain PDE1, stronger effect = lower value) was 0.46 (active), the normalized growth (locus YGL253W, strain hxk2, stronger effect = lower value) was 0.889 (active) and the normalized growth (locus YGR078C, strain PAC10, stronger effect = lower value) was 0.591 (active). The normalized growth (locus YGR135W, strain pre9, stronger effect = lower value) was 0.689 (active), the normalized growth (locus YGR252W, strain gcn5, stronger effect = lower value) was 0.85 (inactive) and the normalized growth (locus YHR013C, strain ard1, stronger effect = lower value) was 0.868 (inactive). The normalized growth (locus YHR027C, strain rpn1, stronger effect = lower value) was 0.695 (active), the normalized growth (locus YHR030C, strain SLT2, stronger effect = lower value) was 0.971 (inactive) and the normalized growth (locus YHR079C, strain IRE1 (second series), stronger effect = lower value) was 0.77 (active). For the same compound, the normalized growth (locus YHR079C, strain IRE1, stronger effect = lower value) was 0.996 (inactive), the normalized growth (locus YHR094C, strain hxt1, stronger effect = lower value) was 0.864 (active) and the normalized growth (locus YHR129C, strain ARP1, stronger effect = lower value) was 0.589 (active). The normalized growth (locus YHR142W, strain chs7, stronger effect = lower value) was 0.82 (active), the normalized growth (locus YHR200W, strain rpn10, stronger effect = lower value) was 0.784 (active) and the normalized growth (locus YIL066C, strain RNR3, stronger effect = lower value) was 0.46 (active). For the same compound, the normalized growth (locus YIL073C, strain SPO22, stronger effect = lower value) was 0.163 (active), the normalized growth (locus YIL125W, strain kgd1, stronger effect = lower value) was 0.916 (active) and the normalized growth (locus YIR030C, strain dcg1, stronger effect = lower value) was 0.873 (active). The normalized growth (locus YJL092W, strain hpr5, stronger effect = lower value) was 0.959 (inactive), the normalized growth (locus YJL095W, strain BCK1 (second series), stronger effect = lower value) was 0.921 (active) and the normalized growth (locus YJL095W, strain BCK1, stronger effect = lower value) was 0.264 (active) and 0.97 (inactive). The normalized growth (locus YJL115W, strain asf1, stronger effect = lower value) was 0.973 (inactive), the normalized growth (locus YJL129C, strain trk1, stronger effect = lower value) was 1.01 (inactive) and the normalized growth (locus YJL134W, strain LCB3, stronger effect = lower value) was 0.608 (active). For the same compound, the normalized growth (locus YJL154C, strain vps35, stronger effect = lower value) was 0.968 (inactive), the normalized growth (locus YJL164C, strain tpk1, stronger effect = lower value) was 0.758 (active) and the normalized growth (locus YJL166W, strain qcr8, stronger effect = lower value) was 0.934 (inactive). The normalized growth (locus YJL168C, strain set2, stronger effect = lower value) was 0.929 (active), the normalized growth (locus YJL187C, strain SWE1 (second series), stronger effect = lower value) was 0.17 (active) and the normalized growth (locus YJR043C, strain POL32, stronger effect = lower value) was 0.238 (active). For the same compound, the normalized growth (locus YJR066W, strain TOR1, stronger effect = lower value) was 0.943 (inactive).
